Measured values as given in PubChem BioAssay AID652016 (National Center for Advancing Translational Sciences (NCATS), 2013).
Results filed as inconclusive are left out. Active and inactive are the calls of the source. Calls follow the shape of the dose curve; as a rule, active = well fitted inhibition curve with a large enough effect; inconclusive = small, poorly fitted or top-dose-only effect; inactive = flat fitted curve, though single readings scatter.

Biological target: Luciferin 4-monooxygenase (Photinus pyralis) (UniProt P08659)
Assay: qHTS Assay for Inhibitors of Firefly Luciferase from the GSK Published Protein Kinase Inhibitor Set
Conditions: purified firefly luciferase, luminescence inhibition; series mostly up to 57.5 µM; activity change, negative = inhibition: at the top concentration
Source text: FLuc (firefly luciferase) is the prototypical bioluminescent reporter gene from Photinus pyralis.[1] The enzyme catalyzes the oxidation luciferin via luciferin-AMP to produce light. FLuc is used in cell-based reporter gene-based assays for screening small molecule chemical libraries. However, small molecule luciferase inhibitors present in most large chemical libraries are often enriched in the output of high throughput screens using this reporter sometimes complicating interpretation and candidate selection.
RLuc is a bioluminescent reporter gene luciferase from Renilla reniformis, also known as the sea pansy. RLuc uses the luciferin substrate coelenterazine. RLuc is often used in combination with the nonhomologous luciferase FLuc (firefly luciferease) as a trasfection or pathway normalization control. Recently, non-homologous reporters have been described for high throughput screening 'coincidence' reporter gene strategies.
1. Fan F, Wood KV (2007) Bioluminescent assays for high-throughput screening. Assay Drug Dev Technol 5: 127-136.
2. Thorne N, Inglese J, Auld DS (2010) Illuminating insights into firefly luciferase and other bioluminescent reporters used in chemical biology. Chem Biol 17: 646-657.
3. […] Chem Biol 19: 1060-1072.
4. Michelini E, Cevenini L, Mezzanotte L, Coppa A, Roda A (2010) Cell-based assays: fuelling drug discovery. Anal Bioanal Chem 398: 227-238.
5. Cheng KC, Inglese J (2012) A coincidence reporter-gene system for high-throughput screening. Nat Methods 9: 937.
Biochemical firefly luciferase enzyme assay
NCGC Assay Protocol Summary:
Reagents: 50mM Tris acetate, pH 7.5; 10mM Mg acetate; 10uM D-luciferin (Sigma #L9504); 10uM ATP; 0.01% Tween-20; 0.05% BSA; 10nM P. pyralis luciferase (Sigma #L9506)
Control compounds used were two known firefly luciferase inhibitors (compounds (2) and (5) in Auld et al., 2010), and DMSO.
Three microliters containing firefly luciferase substrates in buffer (final concentrations: 50mM Tris acetate, pH 7.5, 10mM Mg acetate, 0.01% Tween-20, 0.05% BSA, 10uM D-luciferin, and 10uM ATP) are dispensed into each well of a Greiner white, solid-bottom 1536-well format plate using a flying reagent dispenser (FRD). These assay plates were then treated with 23nL of compound or DMSO using a Kalypsys pin tool, which allows for delivery of a 7-point interplate titration of each compound to the assay plates (quantitative HTS), with final compound concentrations ranging from approximately 60uM to 300pM. One microliter of firefly luciferase in 50mM Tris-acetate buffer was then delivered by FRD to each well for a final enzyme concentration of 10nM. Luciferase activity was then measured using an Envision plate reader (PerkinElmer), with an average incubation time of 5 min.
% is scaled to controls: 0 for no effect and ±100 for the full control effect; potency is read from the fitted curve at half-maximal effect.

Luciferin 4-monooxygenase (Photinus pyralis), sequence (P08659 whole entry, looked up): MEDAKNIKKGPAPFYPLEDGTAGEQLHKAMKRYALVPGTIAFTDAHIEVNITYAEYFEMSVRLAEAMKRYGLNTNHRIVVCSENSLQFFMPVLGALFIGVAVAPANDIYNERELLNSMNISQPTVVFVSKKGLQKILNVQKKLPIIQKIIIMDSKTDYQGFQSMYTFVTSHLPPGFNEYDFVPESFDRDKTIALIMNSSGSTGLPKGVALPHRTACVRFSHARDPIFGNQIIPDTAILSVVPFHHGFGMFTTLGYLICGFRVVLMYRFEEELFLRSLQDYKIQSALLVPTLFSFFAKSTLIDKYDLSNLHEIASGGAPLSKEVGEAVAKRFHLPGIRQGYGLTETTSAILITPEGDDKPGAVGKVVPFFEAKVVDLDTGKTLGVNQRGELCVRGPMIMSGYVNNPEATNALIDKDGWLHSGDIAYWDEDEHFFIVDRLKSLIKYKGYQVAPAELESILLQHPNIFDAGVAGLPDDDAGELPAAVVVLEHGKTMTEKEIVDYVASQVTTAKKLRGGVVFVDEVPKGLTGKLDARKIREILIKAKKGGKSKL

Activity change, negative = inhibition, inactive:
Fc1ccc(-c2ncn(C3CCNCC3)c2-c2ccnc(Oc3ccc(Oc4ccccc4)cc3)n2)cc1 15.8%, Nc1nc(-c2ccc(F)cc2)c(-c2ccc3ncccc3n2)s1 10.4%, Cc1cc(O)cc(C)c1C=Cc1cncc(C(N)=O)c1 -0.957%, CCS(=O)(=O)c1ccc(OC)c(Nc2ncc(-c3ccccc3Cl)o2)c1 -5.19%, CC1=C(C(=O)Nc2cc(Cl)c3[nH]ncc3c2)C(c2ccc(C(F)(F)F)cc2)CC(=O)N1 (stereo not given) 7.74%, N#Cc1ccc(Oc2nccc(-c3c(-c4ccc(F)cc4)ncn3C3CCNCC3)n2)cc1 3.97%, COc1cc2ncn(-c3cc(OCc4ccccc4C(F)(F)F)c(C(=O)N(C)C)s3)c2cc1OC 6.24%, O=C(OC1CNC(C#Cc2cc3ncnc(Nc4ccc(Cc5ccccc5)cc4)c3s2)C1)N1CCOCC1 (stereo not given) 3.82%, Cc1cccc2c(N=Nc3ccc(S(N)(=O)=O)cc3)c(O)[nH]c12 -17.8%, CN1CCC(n2cnc(-c3ccc(F)cc3)c2-c2ccnc(Nc3ccccc3)n2)CC1 3.59%, CCNC(=O)OC1CNC(C#Cc2cc3ncnc(Nc4ccc(OCc5cccc(F)c5)c(Cl)c4)c3s2)C1 (stereo not given) -14.8%, COc1ccc(C2=C(N3CCc4ccccc43)C(=O)NC2=O)cc1 -13.5%, Cc1nn(C)c2cc(N(C)c3ccnc(Nc4cccc(S(N)(=O)=O)c4)n3)ccc12 0.13%, COc1cc2ncn(-c3cc(OCc4ccccc4S(C)(=O)=O)c(C#N)s3)c2cc1OC 5.28%, CCn1c(-c2nonc2N)nc2ccc(F)cc21 12.3%, CCn1c(-c2nonc2N)nc2c(C#CC(C)(C)O)nc(CN3CCCC3)cc21 9.71%, CCn1c(-c2nonc2N)nc2ccccc21 2.35%, NS(=O)(=O)c1ccc(-c2cc3ccncc3cc2OCc2ccccc2)cc1 2.83%, COC(=O)c1cncc(C=Cc2c(C)cc(O)cc2C)c1 -5.74%, CC(Oc1cc(-n2cnc3ccc(OCC4CCN(C)CC4)cc32)sc1C(N)=O)c1ccccc1Cl (stereo not given) 8.04%, CS(=O)(=O)Nc1ccc(-c2cc(-c3ccccc3)cc(C(N)=O)c2N)cc1 24.7%, CC1=C(C(=O)Nc2ccc3[nH]ncc3c2)C(c2ccc(F)cc2)NC(=O)N1 (stereo not given) -2.1%, FC(F)(F)c1cccc(Nc2nccc(-c3cnn4nc(-c5ccccc5)ccc34)n2)c1 -11.3%, COC(=O)Nc1nc2ccc(Sc3ccc(NC(=O)Nc4cc(C(F)(F)F)ccc4F)cc3)cc2[nH]1 15%, CCS(=O)(=O)c1ccc(OC)c(Nc2ncc(-c3cccc(OC)c3)o2)c1 -4.23%, CN(C)c1cc2c(Nc3ccc4c(cnn4Cc4ccccc4)c3)ncnc2cn1 -7.49%, CCS(=O)(=O)c1ccc(OC)c(Nc2ncc(-c3cccc(C(C)=O)c3)o2)c1 -1.52%, CN1CCC(n2cnc(-c3ccc(F)cc3)c2-c2ccnc(N)n2)CC1 -4.55%, N#Cc1c(NC(=O)CN2CCOCC2)sc2c1CCCC2 -8.28%, COc1ccc(-c2nn3ncccc3c2-c2ccnc(Nc3cccc(C(F)(F)F)c3)n2)cc1 -0.544%, CNC(=O)c1cccc(C#Cc2cncnc2Nc2ccc(OCc3cccc(F)c3)c(Cl)c2)c1 -14.8%, CC(Oc1cc(-n2cnc3ccc(OCC4CCN(C)CC4)cc32)sc1C(N)=O)c1ccccc1C(F)(F)F (stereo not given) 3.41%, COc1cc(N2CCN(C(C)C)CC2)ccc1Nc1nc(Nc2cccc(F)c2C(=O)O)c2cc[nH]c2n1 0.459%, c1ccc(-c2[nH]ncc2-c2ccnc(-c3ccc(OCCn4ccnc4)cc3)c2)nc1 0.937%, O=C1NC(=O)C(c2cccc(Cl)c2)=C1Nc1ccc(O)c(Cl)c1 -4.63%

Potency, inactive:
CCn1c(-c2nonc2N)nc2c(C#CC(C)(C)O)nc(OCC(N)c3ccccc3)cc21 (stereo not given)

Potency, active:
Nc1nc(-c2ccccn2)c(-c2ccc3ncccc3n2)s1 32.6 µM, N#Cc1c(NC(=O)c2ccccc2F)sc2c1CCCC2 0.819 µM, c1cc(-c2cnn3nc(N4CCOCC4)ccc23)nc(NC2CC2)n1 4.61 µM, NC(=O)c1cccc(Nc2nccc(Nc3cccc4[nH]ncc34)n2)c1 13 µM
